For the first assay, the target named is ANKRD40. The assay is described as follows: pooled miR-30 sensor sort-seq; sequence = guide strand. The following applies: shRNA.
Take TATCATCAGAACCAGTTCCAGC: the sensor-assay potency score (higher = more potent) is -0.968.

In the case of TTCACTTATCATCAGAACCAGT, the sensor-assay potency score (higher = more potent) is -0.41.

As to TTGGAGTCGAGCAACATCCTTG, the sensor-assay potency score (higher = more potent) is -0.239.

On to TTCCTTAACAGAGTATTGGGTA, for which the sensor-assay potency score (higher = more potent) worked out at 0.698.

As to TGATCTTCTCCACTTGATCTGG, the sensor-assay potency score (higher = more potent) was -0.74.

As to ATTATTTTCACTTATCATCAGA, the sensor-assay potency score (higher = more potent) was -0.625.

Consider TAACTTTCTGATCTTCTCCACT, for which the sensor-assay potency score (higher = more potent) was -1.02.

Consider TTGTCCTTCCTTAACAGAGTAT, for which the sensor-assay potency score (higher = more potent) is -0.746.

With TCGAGCAACATCCTTGTCCTTC, the sensor-assay potency score (higher = more potent) was -0.697.

The sequence TTGATCTGGATTAACACCCAGC had a sensor-assay potency score (higher = more potent) of -0.194.

TTTTGTGGTAAGAATTTCTTTG: the sensor-assay potency score (higher = more potent) is -0.767.

Regarding TAACAGGTAAGAGACCACCTGA, the sensor-assay potency score (higher = more potent) was -0.364.

A further assay concerns the target ANKRD53. The description is as above. The following applies: shRNA.
Consider TTGCTTGGTATTGGAGACCAGA, for which the sensor-assay potency score (higher = more potent) was -0.812.

The sequence AAACTTGTACTCCTCTACCAGG returned a sensor-assay potency score (higher = more potent) of -1.13.

In turn, TTGACCTTGATACTCAATCAGG showed a sensor-assay potency score (higher = more potent) of -0.673.

On to TTGGACTCCGCGTCAGTCCAGG, for which the sensor-assay potency score (higher = more potent) was -1.11.

As for TTGCTAACATTCCACATTGTGG, the sensor-assay potency score (higher = more potent) is -1.32.

For TCTGATAGCAGCTTCTCTGAGA, the sensor-assay potency score (higher = more potent) is -0.337.

Consider TTCATCGAATGTGTCACGCAGG, for which the sensor-assay potency score (higher = more potent) was -0.608.

The sequence TAGTAGAGAAATGTCCTGCCAT registered a sensor-assay potency score (higher = more potent) of -0.32.
Note: reference of the scale not given here.
